Results reported in PubChem BioAssay (EPA / NIEHS).
Records with an inconclusive call do not appear. The source made the active and inactive calls. The calls were made as follows, unless noted: active = hit-call score of the fitted dose curve at least 0.9, where 1 is the maximum; inconclusive = response in the unintended direction; inactive = score below 0.9.

How the values were obtained:
[1] = TOX21_p53_BLA_p2_viability: Viability Assessment in the Tox21 HCT-116 p53 Agonism Beta-lactamase Assay, Phase 2 (AID 2283591);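 also: compound exposure lasted 16 h at 37 °C; actives lower the ATP signal meaning cytotoxicity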
Procedure, shortened: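 HCT-116 p53-bla cells (4000/well) rested 5 h at 37C, then received compounds in DMSO (217-fold dilution) for 16 h at 37C, 5% CO2. After the CCF4 read, CellTiter-Glo was added; ATP luminescence was read after 30 min at room temperature.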

[2] = molecular target: Cellular tumor antigen p53 (Homo sapiens) (UniProt P04637); experiment: TOX21_p53_BLA_p2_ratio: Tox21 HCT-116 p53 Agonism Beta-lactamase Assay, Ratio, Phase 2 (AID 2283592)
Cellular tumor antigen p53 (Homo sapiens), sequence (P04637 whole entry, looked up): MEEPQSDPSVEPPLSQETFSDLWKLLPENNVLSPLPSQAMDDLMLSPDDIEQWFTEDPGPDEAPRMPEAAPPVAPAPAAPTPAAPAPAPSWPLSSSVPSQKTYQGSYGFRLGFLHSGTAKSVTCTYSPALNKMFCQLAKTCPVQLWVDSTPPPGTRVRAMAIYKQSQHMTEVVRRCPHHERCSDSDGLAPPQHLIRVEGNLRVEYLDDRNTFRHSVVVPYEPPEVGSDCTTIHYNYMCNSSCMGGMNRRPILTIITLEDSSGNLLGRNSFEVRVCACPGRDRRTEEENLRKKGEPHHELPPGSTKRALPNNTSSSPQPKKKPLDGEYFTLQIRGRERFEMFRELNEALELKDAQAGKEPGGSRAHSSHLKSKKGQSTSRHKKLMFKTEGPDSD
Procedure, shortened: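 HCT116 cells carrying a p53-responsive beta-lactamase reporter were plated, incubated 5 h at 37C, then dosed with compounds in DMSO (217-fold dilution) for 16 h. CCF4-AM substrate was added for 2 h at room temperature; the 460/530 nm emission ratio gave gain-of-signal activity relative to DMSO.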

[3] = TOX21_p53_BLA_p3_viability: Viability Assessment in the Tox21 HCT-116 p53 Agonism Beta-lactamase Assay, Phase 3 (AID 2283593);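 also: cells exposed to compound for 16 h before reading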
Procedure, shortened: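 HCT-116 cells (4000/well) rested 5 h at 37C, then got DMSO compounds by pin tool (217-fold dilution) for 16 h at 37C, 5% CO2. After the bla read, CellTiter-Glo was added and luminescence read at 30 min, room temperature.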

[4] = molecular target: Cellular tumor antigen p53 (Homo sapiens) (UniProt P04637); experiment: TOX21_p53_BLA_p3_ratio: Tox21 HCT-116 p53 Agonism Beta-lactamase Assay, Ratio, Phase 3 (AID 2283596)
Procedure, shortened: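 HCT116 p53-bla cells (4000/well) given compound in DMSO (217-fold dilution) after 5 h, incubated 16 h at 37C. CCF4-AM substrate 2 h at room temperature; 460/530 nm emission ratio, gain fitted against DMSO.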

[5] = TOX21_p53_BLA_p4_viability: Viability Assessment in the Tox21 HCT-116 p53 Agonism Beta-lactamase Assay, Phase 4 (AID 2283597);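 also: hits lower the luminescence signal meaning cytotoxicity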
Procedure, shortened: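 HCT116 p53-bla cells (4000/well) rested 5 h at 37C, then received compounds in DMSO (217-fold dilution) for 16 h at 37C, 5% CO2. CellTiter-Glo was added after the CCF4-AM read, and luminescence was read after 30 min at room temperature.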

[6] = molecular target: Cellular tumor antigen p53 (Homo sapiens) (UniProt P04637); experiment: TOX21_p53_BLA_p5_ratio: Tox21 HCT-116 p53 Agonism Beta-lactamase Assay, Ratio, Phase 5 (AID 2283599)
Procedure, shortened: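 HCT-116 cells carrying a p53-inducible beta-lactamase reporter were seeded at 4000 cells/well and dosed after 5 h with compound in DMSO (217-fold dilution). After 16 h at 37C, CCF4-AM substrate was added for 2 h, and the 460/530 nm emission ratio was scored as gain-of-signal versus DMSO.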

[7] = TOX21_p53_BLA_p5_viability: Viability Assessment in the Tox21 HCT-116 p53 Agonism Beta-lactamase Assay, Phase 5 (AID 2283600)
Procedure, shortened: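 Cells were plated at 4000/well, rested 5 h at 37C, then given compounds in DMSO (217-fold dilution) for 16 h at 37C, 5% CO2. Following the CCF4-AM beta-lactamase read, CellTiter-Glo was added and luminescence was read after 30 min at room temperature.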

[8] = molecular target: Cellular tumor antigen p53 (Homo sapiens) (UniProt P04637); experiment: TOX21_p53_BLA_p4_ratio: Tox21 HCT-116 p53 Agonism Beta-lactamase Assay, Ratio, Phase 4 (AID 2283601)
Procedure, shortened: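 HCT116 cells carrying an inducible beta-lactamase reporter were plated at 4000 cells/well, rested 5 h, then exposed to compounds in DMSO (217-fold dilution) for 16 h at 37C. CCF4-AM substrate was loaded 2 h at room temperature; 460/530 nm emission ratio scored gain-of-signal versus DMSO.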

[9] = CCTE_Harrill_HTTr_Viability_MCF7: CCTE's 6-hour Cell Viability Assessment for the High-Throughput Transcriptomics (HTTr) Platform, in MCF-7 cells cultured in DMEM + 10% fetal bovine serum, Harrill Lab (AID 2284010; active = hit-call score of the fitted dose curve at least 0.9, where 1 is the maximum; inactive = score below 0.9)
Procedure, shortened: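 Cells were dosed with chemicals in an eight-point dilution series, imaged 6 hours later for propidium iodide uptake, and the endpoint was analyzed by bidirectional fitting against DMSO as negative control.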

[10] = CCTE_Harrill_HTTr_Apoptosis_MCF7: CCTE's 6-hour Apoptosis Assessment for the High-Throughput Transcriptomics (HTTr) Platform, in MCF-7 cells cultured in DMEM + 10% fetal bovine serum, Harrill Lab (AID 2284011; active = hit-call score of the fitted dose curve at least 0.9, where 1 is the maximum; inactive = score below 0.9)
Procedure, shortened: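 MCF-7 cells in DMEM + 10% fetal bovine serum were exposed to chemicals for 6 hours over an eight-point dilution series. Caspase-3/7 activation was imaged by high content imaging with CellEvent Caspase 3/7 Green; bidirectional fitting used DMSO as baseline.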

[11] = CCTE_Harrill_HTTr_CellCount_MCF7: CCTE's Cell Proliferation Assessment for the High-Throughput Transcriptomics (HTTr) Platform, Harrill Lab (AID 2284012);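 also: count of Hoechst-stained nuclei per well by high-content imaging in MCF-7 cells; cells exposed to compound for six hours; intended direction is loss of nuclei count meaning fewer cells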
Procedure, shortened: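 Chemicals in eight-point dilution series are added to MCF-7 cells for six hours, nuclei are stained with Hoechst and imaged, and per-well nuclei counts are fitted in both directions relative to DMSO controls.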

THRA (gene 7067) = THRA (gene 7067) (UniProt P10827); experiment: TOX21_TRA_COA_Antagonist_Followup_ratio: Tox21 Thyroid Hormone Receptor alpha Antagonism through Coactivator Recruitment Follow-Up Assay, Ratio (AID 2283953)
THRA (gene 7067), sequence (P10827 whole entry, looked up, the tested form may be a part): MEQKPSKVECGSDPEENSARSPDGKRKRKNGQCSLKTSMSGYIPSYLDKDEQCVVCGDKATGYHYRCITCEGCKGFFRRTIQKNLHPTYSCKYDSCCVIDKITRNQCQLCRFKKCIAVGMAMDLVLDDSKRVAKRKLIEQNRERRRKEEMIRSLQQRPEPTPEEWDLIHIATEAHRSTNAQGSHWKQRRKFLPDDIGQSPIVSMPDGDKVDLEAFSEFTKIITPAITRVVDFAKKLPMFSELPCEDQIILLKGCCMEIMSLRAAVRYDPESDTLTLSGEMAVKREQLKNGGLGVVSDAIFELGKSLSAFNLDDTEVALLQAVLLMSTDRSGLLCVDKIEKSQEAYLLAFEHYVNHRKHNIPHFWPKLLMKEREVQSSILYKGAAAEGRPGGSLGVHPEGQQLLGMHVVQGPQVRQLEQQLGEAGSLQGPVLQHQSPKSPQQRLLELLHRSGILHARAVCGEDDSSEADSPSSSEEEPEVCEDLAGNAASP
Procedure, shortened: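 520:495 nm emission ratio (excitation 340 nm) reports fluorescein-SRC-2 peptide recruitment to GST-TRα LBD by TR-FRET with Tb anti-GST antibody. Values were normalized to DMSO (0%) and T3 control wells (100%); loss of signal indicated antagonism.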

THRB (gene 7068) [12] = molecular target: THRB (gene 7068) (UniProt P10828); experiment: TOX21_TRB_BLA_Antagonist_Followup_ratio: Tox21 Thyroid Hormone Receptor beta Antagonism Beta-lactamase (BLA) Follow-Up Assay, Ratio (AID 2283958)
THRB (gene 7068), sequence (P10828 whole entry, looked up, the tested form may be a part): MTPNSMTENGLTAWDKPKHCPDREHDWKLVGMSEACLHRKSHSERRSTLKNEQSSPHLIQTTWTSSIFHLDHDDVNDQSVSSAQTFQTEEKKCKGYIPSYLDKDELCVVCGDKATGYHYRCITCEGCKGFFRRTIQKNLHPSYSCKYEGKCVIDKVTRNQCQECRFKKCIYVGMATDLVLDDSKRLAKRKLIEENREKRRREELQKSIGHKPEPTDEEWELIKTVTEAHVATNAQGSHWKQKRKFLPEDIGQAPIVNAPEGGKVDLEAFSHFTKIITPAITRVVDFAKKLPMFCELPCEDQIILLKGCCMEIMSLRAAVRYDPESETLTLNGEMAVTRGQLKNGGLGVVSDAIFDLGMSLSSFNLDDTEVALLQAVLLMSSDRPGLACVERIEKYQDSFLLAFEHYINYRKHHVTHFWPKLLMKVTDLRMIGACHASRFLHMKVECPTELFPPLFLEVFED
Procedure, shortened: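 HEK293T TRb-bla (GAL4 DBD + hTRβ LBD), 2% cs-FBS phenol red-free DMEM, 5 h attach; cpds 11-pt triplicate, 18 h 37C; CCF4-AM 2 h RT; 460/530 ratio vs DMSO; CellTiter-Glo viability same wells.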

[13] = TOX21_TRB_BLA_Antagonist_Followup_viability: Viability Assessment in the Tox21 Thyroid Hormone Receptor beta Antagonism Beta-lactamase (BLA) Follow-Up Assay (AID 2283961)
Procedure, shortened: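 HEK293T cells stably expressing GAL4-DBD/human TRβ-LBD with UAS-bla reporter, 3,000 cells/well in phenol red-free DMEM, 2% charcoal-stripped FBS. Compounds at 11 concentrations in triplicate, 18 h at 37C/5% CO2; viability by CellTiter-Glo luminescence after 30 min at room temperature.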

THRB (gene 7068) [14] = molecular target: THRB (gene 7068) (UniProt P10828); experiment: TOX21_TRB_COA_Antagonist_Followup_ratio: Tox21 Thyroid Hormone Receptor beta Antagonism through Coactivator Recruitment Follow-Up Assay, Ratio (AID 2283967)
Procedure, shortened: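 Cell-free TR-FRET coactivator recruitment with GST-tagged TRβ LBD (5.0 nM) and fluorescein-labeled SRC-2 peptide (200 nM) detected by terbium anti-GST antibody (2 nM). The 520:495 nm emission ratio was normalized to DMSO (0%) and T3 (100%).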

Measured: outcome

COc1ccc(Cl)cc1C(=O)NCCc1ccc(S(=O)(=O)NC(=O)NC2CCCCC2)cc1
not listed: [11] | THRA (gene 7067) | THRB (gene 7068) [12] | [13] | THRB (gene 7068) [14]
inactive: all other assays above

NNc1nncc2ccccc12
not listed: [11] | THRA (gene 7067) | THRB (gene 7068) [12] | [13] | THRB (gene 7068) [14]
inactive: all other assays above

Clc1cccc(Cl)c1NC1=NCCN1
not listed: THRA (gene 7067) | THRB (gene 7068) [12] | [13] | THRB (gene 7068) [14]
inactive: all other assays above

CCCC(=O)O[C@]1(C(=O)CCl)[C@@H](C)C[C@H]2[C@@H]3CCC4=CC(=O)C=C[C@]4(C)[C@@]3(F)C(=O)C[C@@]21C
not listed: [9] | [10] | [11]
inactive: all other assays above
